target: pT7_6His-AlfaTag-HOXD13 (human, UniProt P35453 263-343); assay: PADIT-seq; settings: dsDNA, one strand shown
Sequence (P35453 263-343): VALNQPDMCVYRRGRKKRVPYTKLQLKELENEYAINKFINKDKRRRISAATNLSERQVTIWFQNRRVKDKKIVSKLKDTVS

Sequence | binding signal [log2FC]
CTCGAGGATATCAAGATCTGGCCTCGGCAAAATAAAAGGAACCTCTAGCTAGCCGACTCACTATAGGGATAATCGCCCTGAGCAAAGACC | 1.46 ± 0.0905
CTCGAGGATATCAAGATCTGGCCTCGGCTTCCTAAAAGGAACCTCTAGCTAGCCGACTCACTATAGGGATAATCGCCCTGAGCAAAGACC | -0.635 ± 0.152
CTCGAGGATATCAAGATCTGGCCTCGGCAAGGTAAAAGGAACCTCTAGCTAGCCGACTCACTATAGGGATAATCGCCCTGAGCAAAGACC | -0.357 ± 0.0936
CTCGAGGATATCAAGATCTGGCCTCGGCTTTTTACGAGGAACCTCTAGCTAGCCGACTCACTATAGGGATAATCGCCCTGAGCAAAGACC | 3.37 ± 0.0866
CTCGAGGATATCAAGATCTGGCCTCGGCATTTTAGACGGAACCTCTAGCTAGCCGACTCACTATAGGGATAATCGCCCTGAGCAAAGACC | -0.141 ± 0.116
CTCGAGGATATCAAGATCTGGCCTCGGCTAATTAAAAGGAACCTCTAGCTAGCCGACTCACTATAGGGATAATCGCCCTGAGCAAAGACC | 2.92 ± 0.0818
CTCGAGGATATCAAGATCTGGCCTCGGCGGAATAAAAGGAACCTCTAGCTAGCCGACTCACTATAGGGATAATCGCCCTGAGCAAAGACC | 0.87 ± 0.0838
CTCGAGGATATCAAGATCTGGCCTCGGCGCGGTAAAAGGAACCTCTAGCTAGCCGACTCACTATAGGGATAATCGCCCTGAGCAAAGACC | 0.513 ± 0.0756
CTCGAGGATATCAAGATCTGGCCTCGGCCTTTTAATCGGAACCTCTAGCTAGCCGACTCACTATAGGGATAATCGCCCTGAGCAAAGACC | 1.35 ± 0.0812
CTCGAGGATATCAAGATCTGGCCTCGGCTAGATAAAAGGAACCTCTAGCTAGCCGACTCACTATAGGGATAATCGCCCTGAGCAAAGACC | 0.188 ± 0.107
CTCGAGGATATCAAGATCTGGCCTCGGCCCAGTAAAAGGAACCTCTAGCTAGCCGACTCACTATAGGGATAATCGCCCTGAGCAAAGACC | 2.32 ± 0.0885
CTCGAGGATATCAAGATCTGGCCTCGGCATTTTACCGGGAACCTCTAGCTAGCCGACTCACTATAGGGATAATCGCCCTGAGCAAAGACC | 1.17 ± 0.0862
CTCGAGGATATCAAGATCTGGCCTCGGCATTTTAATGGGAACCTCTAGCTAGCCGACTCACTATAGGGATAATCGCCCTGAGCAAAGACC | 2.51 ± 0.077
CTCGAGGATATCAAGATCTGGCCTCGGCATGGTAAAAGGAACCTCTAGCTAGCCGACTCACTATAGGGATAATCGCCCTGAGCAAAGACC | 1.03 ± 0.0704
CTCGAGGATATCAAGATCTGGCCTCGGCACACTAAAAGGAACCTCTAGCTAGCCGACTCACTATAGGGATAATCGCCCTGAGCAAAGACC | 0.427 ± 0.0841
CTCGAGGATATCAAGATCTGGCCTCGGCGCGTAAGCGGGAACCTCTAGCTAGCCGACTCACTATAGGGATAATCGCCCTGAGCAAAGACC | -0.575 ± 0.113
CTCGAGGATATCAAGATCTGGCCTCGGCCGCCCATCAGGAACCTCTAGCTAGCCGACTCACTATAGGGATAATCGCCCTGAGCAAAGACC | -1.02 ± 0.114
CTCGAGGATATCAAGATCTGGCCTCGGCGACGTAAAAGGAACCTCTAGCTAGCCGACTCACTATAGGGATAATCGCCCTGAGCAAAGACC | 0.404 ± 0.076
CTCGAGGATATCAAGATCTGGCCTCGGCATTTTATAAGGAACCTCTAGCTAGCCGACTCACTATAGGGATAATCGCCCTGAGCAAAGACC | 3.26 ± 0.0841
CTCGAGGATATCAAGATCTGGCCTCGGCCTTTTAAATGGAACCTCTAGCTAGCCGACTCACTATAGGGATAATCGCCCTGAGCAAAGACC | 2.36 ± 0.0747

Sequence | binding signal [log2FC]
CTCGAGGATATCAAGATCTGGCCTCGGCGCGGTAGCGGGAACCTCTAGCTAGCCGACTCACTATAGGGATAATCGCCCTGAGCAAAGACC | -1.07 ± 0.136
CTCGAGGATATCAAGATCTGGCCTCGGCGCCGTAAAAGGAACCTCTAGCTAGCCGACTCACTATAGGGATAATCGCCCTGAGCAAAGACC | 1.76 ± 0.0756
CTCGAGGATATCAAGATCTGGCCTCGGCTCCTTAAAAGGAACCTCTAGCTAGCCGACTCACTATAGGGATAATCGCCCTGAGCAAAGACC | 1.08 ± 0.104
CTCGAGGATATCAAGATCTGGCCTCGGCCGCTTACGCGGAACCTCTAGCTAGCCGACTCACTATAGGGATAATCGCCCTGAGCAAAGACC | -0.713 ± 0.125
CTCGAGGATATCAAGATCTGGCCTCGGCAAACCACGCGGAACCTCTAGCTAGCCGACTCACTATAGGGATAATCGCCCTGAGCAAAGACC | -0.989 ± 0.132
CTCGAGGATATCAAGATCTGGCCTCGGCCCCTTAAAAGGAACCTCTAGCTAGCCGACTCACTATAGGGATAATCGCCCTGAGCAAAGACC | 2.7 ± 0.0989
CTCGAGGATATCAAGATCTGGCCTCGGCGGTTTAAAAGGAACCTCTAGCTAGCCGACTCACTATAGGGATAATCGCCCTGAGCAAAGACC | 1.97 ± 0.078
CTCGAGGATATCAAGATCTGGCCTCGGCAGTATAAAAGGAACCTCTAGCTAGCCGACTCACTATAGGGATAATCGCCCTGAGCAAAGACC | 1.92 ± 0.0665
CTCGAGGATATCAAGATCTGGCCTCGGCTTTGTAAAAGGAACCTCTAGCTAGCCGACTCACTATAGGGATAATCGCCCTGAGCAAAGACC | 1.2 ± 0.0832
CTCGAGGATATCAAGATCTGGCCTCGGCTGGGTAAAAGGAACCTCTAGCTAGCCGACTCACTATAGGGATAATCGCCCTGAGCAAAGACC | -0.514 ± 0.0905
CTCGAGGATATCAAGATCTGGCCTCGGCCGCGTAAAAGGAACCTCTAGCTAGCCGACTCACTATAGGGATAATCGCCCTGAGCAAAGACC | 1.44 ± 0.0853
CTCGAGGATATCAAGATCTGGCCTCGGCATTTTAGTAGGAACCTCTAGCTAGCCGACTCACTATAGGGATAATCGCCCTGAGCAAAGACC | 1.68 ± 0.0834
CTCGAGGATATCAAGATCTGGCCTCGGCGAACTAAAAGGAACCTCTAGCTAGCCGACTCACTATAGGGATAATCGCCCTGAGCAAAGACC | -0.56 ± 0.0894
CTCGAGGATATCAAGATCTGGCCTCGGCGTTTTACGTGGAACCTCTAGCTAGCCGACTCACTATAGGGATAATCGCCCTGAGCAAAGACC | 2.36 ± 0.0852
CTCGAGGATATCAAGATCTGGCCTCGGCTTTTTAGCAGGAACCTCTAGCTAGCCGACTCACTATAGGGATAATCGCCCTGAGCAAAGACC | 0.699 ± 0.0959
CTCGAGGATATCAAGATCTGGCCTCGGCCGCCCATAGGGAACCTCTAGCTAGCCGACTCACTATAGGGATAATCGCCCTGAGCAAAGACC | -0.685 ± 0.116
CTCGAGGATATCAAGATCTGGCCTCGGCTTTTTATTCGGAACCTCTAGCTAGCCGACTCACTATAGGGATAATCGCCCTGAGCAAAGACC | 1.86 ± 0.0775
CTCGAGGATATCAAGATCTGGCCTCGGCTCTCTAAAAGGAACCTCTAGCTAGCCGACTCACTATAGGGATAATCGCCCTGAGCAAAGACC | 0.412 ± 0.105
CTCGAGGATATCAAGATCTGGCCTCGGCTTTATAAAAGGAACCTCTAGCTAGCCGACTCACTATAGGGATAATCGCCCTGAGCAAAGACC | 2.35 ± 0.0828
